Several values for one entry are separate records, joined by “and”; a condition that tells them apart may be missing. Equal values may be shown once. Records with an inconclusive call do not appear. A call without a number means that no potency is given here. Where a structure was tested more than once in an assay, its records may differ in their call. Activity calls are given as the source filed them. Unless noted, calls follow the shape of the dose curve; as a rule, active = well fitted curve in the direction sought with a large enough effect in the repeat runs; inconclusive = weak or mixed curves; inactive = no such curve, though single readings can be large; an effect the other way counts as inactive or inconclusive.
What was measured:
[1] = A CellTox Green Cytotoxicity Assay to monitor cytotoxicity in HepG2 cells - 0 hour (AID 1224882); also: nearly all actives have a fitted effect of over 35% in size; also: potency is read from the fitted curve at half-maximal effect
Summary of the method: (§1)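 HepG2, 600 cells/well premixed w/ CellTox Green; 5 h settle, 37 C/5% CO2; pintool cpd add (DMSO); 37 C, 40 h; fluorescence read at 0, 8, 16, 24, 32, 40 h.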

[2] = A CellTox Green Cytotoxicity Assay to monitor cytotoxicity in HepG2 cells - 32 hour (AID 1224883); also: nearly all actives have a fitted effect of over 50% in size; also: potency is read from the fitted curve at half-maximal effect
Summary of the method: as §1

[3] = A CellTox Green Cytotoxicity Assay to monitor cytotoxicity in HEK293 cells - 8 hour (AID 1224884); also: nearly all actives have a fitted effect of over 35% in size; also: potency is read from the fitted curve at half-maximal effect
Summary of the method: (§2)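 Read-out: fluorescence of a cell-impermeant cyanine dye staining DNA of dead cells, proportional to cytotoxicity. HEK293, 600 cells/well with reagent, compound (23 nL DMSO) added after 5 h; reads at 0, 8, 16, 24, 32, 40 h.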

[4] = qHTS RealTime-Glo MT Cell Viability Assay in HepG2 cells - 16 hour (AID 1224885); also: nearly all actives have a fitted effect of over 50% in size; also: potency is read from the fitted curve at half-maximal effect
Summary of the method: (§3)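 Viability was tracked continuously by NanoLuc luminescence from prosubstrate reduced by living HepG2 cells, at successive time points over 40 h of compound exposure. Cells with reagent were preincubated 5 h at 37 °C before compound addition.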

[5] = qHTS RealTime-Glo MT Cell Viability Assay in HEK293 cells - 24 hour (AID 1224886); also: nearly all actives have a fitted effect of over 50% in size; also: potency is read from the fitted curve at half-maximal effect; as to activity change, negative = cytotoxicity: top concentration of the series differs between compounds
Summary of the method: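 Viability tracked continuously by luminescence as live cells reduce a prosubstrate for NanoLuc; HEK293 cells preincubated 5 h, compound-treated at 37 C, and read at 0, 8, 16, 24, 32 and 40 h.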

[6] = qHTS RealTime-Glo MT Cell Viability Assay in HEK293 cells - 8 hour (AID 1224887); also: nearly all actives have a fitted effect of over 50% in size; also: potency is read from the fitted curve at half-maximal effect; as to activity change, negative = cytotoxicity: top concentration of the series differs between compounds
Summary of the method: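 Luminescence readout at each listed time point; HEK293, 600 cells/well, RealTime-Glo MT reagent added with cells; compounds pinned (23 nL in DMSO) after 5 h at 37 C; continuous culture at 37 C.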

[7] = A CellTox Green Cytotoxicity Assay to monitor cytotoxicity in HepG2 cells - 8 hour (AID 1224890); also: nearly all actives have a fitted effect of over 45% in size; also: potency is read from the fitted curve at half-maximal effect
Summary of the method: as §1

[8] = qHTS assay to identify small molecule antagonists of the estrogen receptor alpha (ER-alpha) signaling pathway using the BG1 cell line in the presence of 0.1 nM 17-beta-estradiol - cell viability counter screen (AID 1259241); also: nearly all actives have a fitted effect of over 40% in size
Summary of the method: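 Viability in VM7Luc4E2 cells after 22 hr compound exposure under 0.1 nM 17beta-estradiol stimulation, by CellTiter-Fluor.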

[9] = qHTS assay to identify small molecule antagonists of the androgen receptor (AR) signaling pathway using the MDA cell line in the presence of 0.5 nM R1881 - cell viability counter screen (AID 1259242); also: nearly all actives have a fitted effect of over 45% in size
Summary of the method: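 Live-cell protease fluorescence, CellTiter-Fluor, 30 min at 37C. Cells: MDA-kb2, 3,000/well, preincubated 5 hr. Compounds plus 0.5 nM R1881 final, 16 hr, 37C, 0% CO2.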

[10] = target: Androgen receptor (Homo sapiens) (UniProt P10275); assay: qHTS assay to identify small molecule antagonists of the androgen receptor (AR) signaling pathway using the MDA cell line in the presence of 0.5 nM R1881 (AID 1259243)
Summary of the method: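 MDA-kb2, MMTV-luc (AR/GR elements); 3,000 cells/well; cpd + 0.5 nM R1881 final; 16 hr 37C, 0% CO2; ONE-Glo 30 min RT; luminescence.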

[11] = target: Estrogen receptor (Homo sapiens) (UniProt P03372); assay: qHTS assay to identify small molecule antagonists of the estrogen receptor alpha (ER-alpha) signaling pathway using the BG1 cell line in the presence of 0.1 nM 17-beta-estradiol (AID 1259244); also: nearly all actives have a fitted effect of over 50% in size; also: potency is read from the fitted curve at half-maximal effect
Summary of the method: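 Luminescence after ONE-Glo (30 min, room temperature) measured ERE-luciferase activity in VM7Luc4E2 cells treated 22 h with compound and 0.1 nM final 17beta-estradiol as stimulator.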

[12] = qHTS assay to identify small molecule phospholipidosis (PLD) inducers (AID 1259344; active = well fitted curve in the direction sought with a large enough effect; an effect the other way counts as inactive or inconclusive)
Summary of the method: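 Phospholipid accumulation was scored by imaging: fixed, Hoechst-counterstained HepG2 cells stained with LipidTOX Red after 24 h compound exposure at 37 C. Read-outs were pit count and pit intensity per well or per cell, with amiodarone and DMSO controls.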

[13] = qHTS assay to identify small molecule antagonists of the sonic hedgehog signaling (Shh) pathway - cell viability counter screen (AID 1259367); also: nearly all actives have a fitted effect of over 55% in size; also: potency is read from the fitted curve at half-maximal effect
Summary of the method: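 Viability was read by CellTiter-Fluor fluorescence in the same wells, reagent added 23 hr into compound treatment and incubated 1 hr at 37C. The 3T3 Gli1-Luc reporter cells (2,000/well) received conditioned medium after compound and ran 24 hr.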

[14] = qHTS assay to identify small molecule agonists of the sonic hedgehog signaling (Shh) pathway (AID 1259368; calls by dose curve;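 also: NIH/3T3-derived 3T3Gli1-Luc cells carrying a stable Gli1-driven firefly luciferase reporter; series mostly up to about 92 µM; nearly all actives have a fitted effect of over 15% in size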)
Summary of the method: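 Read-out: firefly luciferase luminescence from a Gli1 response element reporter stably integrated in NIH/3T3-derived 3T3Gli1-Luc cells, measured 30 min at room temperature after reagent addition. Compound exposure lasted 24 hr at 37 C, 5% CO2.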

[15] = qHTS assay to identify small molecule antagonists of the sonic hedgehog signaling (Shh) pathway (AID 1259369; calls by dose curve; also: nearly all actives have a fitted effect of over 45% in size; also: potency is read from the fitted curve at half-maximal effect)
Summary of the method: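 Luminescence readout: firefly Luc under Gli1 response element in 3T3Gli1-Luc cells (NIH/3T3 clone). Antagonist mode, stimulation by conditioned medium; compound exposure 24hr at 37 C, 5% CO2.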

[16] = qHTS RealTime-Glo MT Cell Viability Assay in HepG2 cells - 0 hour (AID 1224889); also: nearly all actives have a fitted effect of over 50% in size
Summary of the method: as §3

[17] = qHTS assay to identify small molecule HDAC inhibitors (AID 1259364);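 also: wild-type HCT-116 cells with endogenous class I/II HDAC activity; top concentration of the series differs between compounds; nearly all actives have a fitted effect of over 45% in size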
Summary of the method: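 HCT-116 (wild type), 1,500 cells/well, overnight; compound 2 hr 37C 5% CO2; HDAC-Glo I/II reagent 30 min RT; luminescence readout.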

[18] = qHTS assay to identify small molecule agonists of the sonic hedgehog signaling (Shh) pathway - cell viability counter screen (AID 1259366); also: nearly all actives have a fitted effect of over 50% in size; also: potency is read from the fitted curve at half-maximal effect
Summary of the method: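 Stable Gli1-Luc NIH/3T3 clone, 2,000 cells/well. Compound exposure 24hr at 37C. Read-out: CellTiter-Fluor fluorescence.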

[19] = qHTS assay to identify small molecule HDAC inhibitors - cell viability counter screen (AID 1259365)
Summary of the method: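 Cytotoxicity was gauged in wild-type HCT-116 cells after a brief 2hr treatment with DMSO-dissolved compounds at 37C and 5% CO2, using CellTiter-Glo luminescence developed for 30min at room temperature.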

[20] = A CellTox Green Cytotoxicity Assay to monitor cytotoxicity in HEK293 cells - 16 hour (AID 1224888); also: nearly all actives have a fitted effect of over 35% in size
Summary of the method: as §2

Chain of Estrogen receptor (Homo sapiens) (P03372 whole entry, looked up): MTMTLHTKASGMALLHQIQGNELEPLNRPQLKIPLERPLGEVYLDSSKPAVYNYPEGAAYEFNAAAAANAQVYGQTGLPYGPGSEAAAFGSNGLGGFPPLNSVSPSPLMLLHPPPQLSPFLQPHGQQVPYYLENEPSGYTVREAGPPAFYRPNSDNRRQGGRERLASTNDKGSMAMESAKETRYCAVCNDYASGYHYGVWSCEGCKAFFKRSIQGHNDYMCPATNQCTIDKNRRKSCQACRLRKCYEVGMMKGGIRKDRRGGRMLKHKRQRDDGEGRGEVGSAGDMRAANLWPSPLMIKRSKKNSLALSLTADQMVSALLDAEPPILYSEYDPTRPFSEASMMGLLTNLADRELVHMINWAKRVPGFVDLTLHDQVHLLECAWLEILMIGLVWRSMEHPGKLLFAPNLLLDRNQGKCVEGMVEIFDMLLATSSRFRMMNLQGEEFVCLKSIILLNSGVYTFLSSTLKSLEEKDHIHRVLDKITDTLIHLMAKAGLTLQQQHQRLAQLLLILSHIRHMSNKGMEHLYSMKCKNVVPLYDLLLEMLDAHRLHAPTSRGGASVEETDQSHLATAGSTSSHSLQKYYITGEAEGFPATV
Chain of Androgen receptor (Homo sapiens) (P10275 whole entry, looked up): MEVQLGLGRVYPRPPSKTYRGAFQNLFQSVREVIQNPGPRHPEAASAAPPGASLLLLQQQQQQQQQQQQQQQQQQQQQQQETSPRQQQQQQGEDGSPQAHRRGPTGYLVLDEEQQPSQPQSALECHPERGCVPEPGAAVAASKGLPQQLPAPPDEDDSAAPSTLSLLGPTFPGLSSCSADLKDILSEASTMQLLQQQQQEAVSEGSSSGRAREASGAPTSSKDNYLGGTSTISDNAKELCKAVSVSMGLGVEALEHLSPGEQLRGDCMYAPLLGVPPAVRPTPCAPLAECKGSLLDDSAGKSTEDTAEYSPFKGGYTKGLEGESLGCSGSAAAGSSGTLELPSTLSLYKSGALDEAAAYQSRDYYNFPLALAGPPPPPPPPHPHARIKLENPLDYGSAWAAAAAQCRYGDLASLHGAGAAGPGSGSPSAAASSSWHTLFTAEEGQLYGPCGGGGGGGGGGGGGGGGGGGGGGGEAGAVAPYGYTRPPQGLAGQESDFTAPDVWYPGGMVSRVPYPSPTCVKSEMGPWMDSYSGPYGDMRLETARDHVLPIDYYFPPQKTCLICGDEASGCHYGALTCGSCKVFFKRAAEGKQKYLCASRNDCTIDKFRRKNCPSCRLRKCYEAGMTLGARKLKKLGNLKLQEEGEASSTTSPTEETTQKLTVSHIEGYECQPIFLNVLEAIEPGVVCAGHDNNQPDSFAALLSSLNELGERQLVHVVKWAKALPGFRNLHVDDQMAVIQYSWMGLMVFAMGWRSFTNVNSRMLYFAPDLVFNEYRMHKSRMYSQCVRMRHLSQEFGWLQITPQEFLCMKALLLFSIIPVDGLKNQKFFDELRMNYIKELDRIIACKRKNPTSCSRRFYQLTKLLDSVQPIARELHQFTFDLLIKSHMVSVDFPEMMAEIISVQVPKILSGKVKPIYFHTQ

Cc1ccc(-c2cc(C(F)(F)F)nn2-c2ccc(S(N)(=O)=O)cc2)cc1
Potency [1]: inactive | Potency [2]: 48.8 µM (active) and 49 µM (active) | Potency [3]: inactive | Potency [4]: 48.8 µM (active) and 43.6 µM (active) and inactive | Potency [5]: 38.7 µM (active) and 30.9 µM (active) | Potency [6]: 43.5 µM (active) and 30.9 µM (active) and inactive | Potency [7]: 54.9 µM (active) | Potency [8]: inactive | Potency [9]: inactive | Potency [10]: 54.3 µM (active) and 68.6 µM (active) | Potency [11]: inactive | Potency [12]: inactive | Potency [13]: 54.3 µM (active) and 61.1 µM (active) and inactive | Potency [14]: inactive | Potency [15]: 21.6 µM (active) and 13.7 µM (active) and inactive

CC(N)=O
Potency [1]: inactive | Potency [2]: inactive | Potency [3]: inactive | Potency [4]: inactive | Potency [5]: inactive | Potency [6]: inactive | Potency [16]: inactive | Potency [7]: inactive | Potency [8]: inactive | Potency [9]: inactive | Potency [17]: inactive | Potency [18]: inactive | Potency [13]: inactive | Potency [14]: inactive | Potency [15]: inactive

NC(Cc1ccc(Cl)cc1)C(=O)O (stereo not drawn)
cytotoxicity [1]: -3.58% [at 0.29 µM] (inactive) | cytotoxicity increase [2]: -4.66% [at 0.29 µM] (inactive) | cytotoxicity increase [3]: 5.18% [at 0.29 µM] (inactive) | activity change, negative = cytotoxic [4]: -3.04% [at 0.29 µM] (inactive) | activity change, negative = cytotoxicity [6]: 10.3% [at 0.29 µM] (inactive) | cytotoxicity increase [7]: -8.44% [at 0.29 µM] (inactive) | activity change, negative = cytotoxicity [8]: 0.121% [at 0.349 µM] (inactive) | viability change, negative = cytotoxic [9]: 4.52% [at 0.349 µM] (inactive) | Potency [12]: inactive | activity change, negative = inhibition [17]: -0.367% [at 0.349 µM] (inactive) | activity change, negative = cytotoxicity [19]: 1.43% [at 0.349 µM] (inactive) | viability change, negative = cytotoxic [18]: 0.958% [at 0.349 µM] (inactive) | viability change, negative = cytotoxic [13]: 2.83% [at 0.349 µM] (inactive) | activity change [14]: -0.363% [at 0.349 µM, stronger effect = higher value] (inactive) | activity change, negative = inhibition [15]: 23.4% [at 0.349 µM] (inactive)

c1cnc2cc3c(cc2n1)C1CNCC3C1
Potency [1]: inactive | Potency [2]: inactive | Potency [3]: inactive | Potency [4]: inactive | Potency [5]: inactive | Potency [6]: inactive | Potency [7]: inactive | Potency [8]: inactive | Potency [9]: inactive | Potency [11]: inactive | Potency [12]: inactive | Potency [19]: inactive | Potency [13]: inactive | Potency [14]: inactive | Potency [15]: inactive

CC[C@H]1CN2CCc3cc(OC)c(OC)cc3[C@@H]2C[C@@H]1C[C@H]1NCCc2cc(OC)c(OC)cc21
Potency [1]: inactive | Potency [2]: 49.2 µM (active) and 21.3 µM (active) | Potency [3]: inactive | Potency [4]: inactive | Potency [6]: 874 nM (active) and 3.38 µM (active) | Potency [7]: inactive | Potency [12]: inactive | Potency [17]: inactive | Potency [19]: inactive | Potency [18]: 0.274 µM (active) | Potency [13]: 487 nM (active) and 2.37 µM (active) | Potency [14]: inactive | Potency [15]: 8.7 nM (active) and 2.7 nM (active)

NC(N)=Nc1nc(CSCC/C(N)=N/S(N)(=O)=O)cs1
Potency [1]: inactive | Potency [2]: inactive | Potency [3]: inactive | Potency [4]: inactive | Potency [6]: inactive | Potency [20]: inactive | Potency [16]: inactive | Potency [8]: inactive | Potency [9]: inactive | Potency [11]: inactive | Potency [12]: inactive | Potency [17]: inactive | Potency [19]: inactive | Potency [18]: inactive | Potency [13]: inactive | Potency [14]: inactive | Potency [15]: inactive

Oc1c(Cl)cc(Cl)cc1Sc1cc(Cl)cc(Cl)c1O
Potency [1]: inactive and 43.6 µM (active) | Potency [2]: 44.4 µM (active) and 43.6 µM (active) and inactive | Potency [3]: inactive and 43.6 µM (active) | Potency [4]: inactive | Potency [6]: inactive | Potency [7]: inactive and 43.6 µM (active) | Potency [11]: 12.2 µM (active) and 17.5 µM (active) and 15.4 µM (active) | Potency [12]: inactive | Potency [17]: inactive | Potency [19]: inactive | Potency [18]: inactive | Potency [13]: 27.4 µM (active) and inactive | Potency [14]: inactive
